Here are results for eleven compounds from PubChem BioAssay.

Activity calls are given as the source filed them.

Experiment [1] has as its system Plasmodium falciparum Sir2 (PF13_0152, Sir2A). As to the kind of experiment: Plasmodium falciparum Sir2A binding compounds – biochemical, small-molecule microarray, 635 nm fluorescence, primary screen (AID 1098).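 Also: score merges spot fluorescence intensity with its signal-to-noise ratio.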 The settings on record: fluorescence 635 nm, higher = more signal.
The nature of experiment [2]: probe aDKK1 binding to arrayed compounds – biochemical, biotinylated probe, 635/667 nm fluorescence, primary screen (AID 1099).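 Also: score merges 667nm spot fluorescence with signal to noise across triplicate slides; reference of the scale not given here.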 The following applies: small-molecule microarray, higher = more signal.
A short description of experiment [3]: probe aCHRDL2 binding to arrayed compounds – biochemical, biotinylated probe, 635/667 nm fluorescence, primary screen (AID 1100). The settings on record: small-molecule microarray, higher = more signal.
The nature of experiment [4]: change in splice reporter luminescence, either direction, cell-based, HEK293, spliceosome inhibition project, primary screen (AID 1101).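 Also: HEK293 cells carrying a splicing-competent luciferase reporter gene; test concentration not given here.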 The following applies: HEK293 splicing luciferase reporter, 24 h, higher = more signal, called active from +8 up or from −8 down. Background: Reporter assays use an easily measured gene product as a stand-in for the process of interest.

Experiment [5] deals with Fibroblast growth factor 10 (Homo sapiens) (UniProt O15520). Put plainly: compounds binding fibroblast growth factor 10 – biochemical, small-molecule microarray, 635 nm fluorescence, primary screen (AID 1102). The settings on record: FGF10 binding, fluorescence 635 nm, higher = more signal.
The test system of experiment [6] is glycogen synthase kinase-3 (GSK3A per assay name; protocol says GSK3B). Put plainly: compounds binding glycogen synthase kinase-3 – biochemical, small-molecule microarray, 635 nm fluorescence, GSK3A, primary screen (AID 1103). Also: the record names both GSK3A and GSK3B. The settings on record: fluorescence 635 nm, higher = more signal.
Experiment [7] deals with Epidermal growth factor receptor (Homo sapiens) (UniProt P00533). As to the kind of experiment: compounds binding epidermal growth factor receptor – biochemical, small-molecule microarray, 635 nm fluorescence, primary screen (AID 1104).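 Also: score merges 667 nm emission intensity with spot signal to noise over triplicate slides.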 The settings on record: EGFR binding, higher = more signal.
The target in experiment [8] is Follistatin-related protein 3 (Homo sapiens) (UniProt O95633). As to the kind of experiment: compounds binding follistatin-related protein 3 – biochemical, small-molecule microarray, 635 nm fluorescence, primary screen (AID 1105).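 Also: score merges emission near 667 nm and signal to noise per printed spot across three slides.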 The following applies: FSTL3 binding, higher = more signal.
Experiment [9] concerns the target Dickkopf-related protein 1 (Homo sapiens) (UniProt O94907). As to the kind of experiment: small molecules binding DKK1 protein – biochemical, small-molecule microarray, 635 nm fluorescence scan, primary screen (AID 1106).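 Also: score merges emission near 667 nm with signal to noise over three replicate slides.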 The following applies: higher = more signal.
Experiment [10] deals with Inhibin beta A chain (activin A). As to the kind of experiment: small molecules binding activin A – biochemical, small-molecule microarray, 635 nm fluorescence scan, primary screen (AID 1107).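 Also: mouse activin A protein probed at 4.33 µg/mL on printed slides; score merges bound-protein fluorescence near 667 nm with spot signal-to-noise.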 The settings on record: INHBA, higher = more signal.

Sequence of Dickkopf-related protein 1 (Homo sapiens) (O94907 whole entry, looked up): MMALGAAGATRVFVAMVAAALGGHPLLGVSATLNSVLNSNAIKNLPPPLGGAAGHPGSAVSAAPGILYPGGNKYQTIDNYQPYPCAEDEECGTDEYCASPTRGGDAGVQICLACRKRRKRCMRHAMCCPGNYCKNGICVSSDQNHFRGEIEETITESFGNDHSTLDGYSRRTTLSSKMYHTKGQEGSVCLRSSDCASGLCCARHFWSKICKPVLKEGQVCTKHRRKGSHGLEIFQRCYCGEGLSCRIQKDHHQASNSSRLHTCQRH
Sequence of Follistatin-related protein 3 (Homo sapiens) (O95633 whole entry, looked up): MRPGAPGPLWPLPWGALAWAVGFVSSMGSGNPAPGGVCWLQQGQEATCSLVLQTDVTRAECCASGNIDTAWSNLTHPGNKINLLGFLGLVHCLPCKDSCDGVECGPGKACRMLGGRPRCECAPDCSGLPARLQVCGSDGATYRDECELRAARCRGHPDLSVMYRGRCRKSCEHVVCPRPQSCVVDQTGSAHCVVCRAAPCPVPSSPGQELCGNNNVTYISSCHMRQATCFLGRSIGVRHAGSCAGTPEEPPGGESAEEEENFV
Sequence of Fibroblast growth factor 10 (Homo sapiens) (O15520 whole entry, looked up): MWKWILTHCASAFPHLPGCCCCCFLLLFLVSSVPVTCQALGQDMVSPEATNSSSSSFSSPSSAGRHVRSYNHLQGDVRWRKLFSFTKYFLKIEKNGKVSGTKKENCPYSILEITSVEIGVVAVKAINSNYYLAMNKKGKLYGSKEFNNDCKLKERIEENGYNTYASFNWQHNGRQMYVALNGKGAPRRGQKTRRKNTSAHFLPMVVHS
Sequence of Epidermal growth factor receptor (Homo sapiens) (P00533 whole entry, looked up): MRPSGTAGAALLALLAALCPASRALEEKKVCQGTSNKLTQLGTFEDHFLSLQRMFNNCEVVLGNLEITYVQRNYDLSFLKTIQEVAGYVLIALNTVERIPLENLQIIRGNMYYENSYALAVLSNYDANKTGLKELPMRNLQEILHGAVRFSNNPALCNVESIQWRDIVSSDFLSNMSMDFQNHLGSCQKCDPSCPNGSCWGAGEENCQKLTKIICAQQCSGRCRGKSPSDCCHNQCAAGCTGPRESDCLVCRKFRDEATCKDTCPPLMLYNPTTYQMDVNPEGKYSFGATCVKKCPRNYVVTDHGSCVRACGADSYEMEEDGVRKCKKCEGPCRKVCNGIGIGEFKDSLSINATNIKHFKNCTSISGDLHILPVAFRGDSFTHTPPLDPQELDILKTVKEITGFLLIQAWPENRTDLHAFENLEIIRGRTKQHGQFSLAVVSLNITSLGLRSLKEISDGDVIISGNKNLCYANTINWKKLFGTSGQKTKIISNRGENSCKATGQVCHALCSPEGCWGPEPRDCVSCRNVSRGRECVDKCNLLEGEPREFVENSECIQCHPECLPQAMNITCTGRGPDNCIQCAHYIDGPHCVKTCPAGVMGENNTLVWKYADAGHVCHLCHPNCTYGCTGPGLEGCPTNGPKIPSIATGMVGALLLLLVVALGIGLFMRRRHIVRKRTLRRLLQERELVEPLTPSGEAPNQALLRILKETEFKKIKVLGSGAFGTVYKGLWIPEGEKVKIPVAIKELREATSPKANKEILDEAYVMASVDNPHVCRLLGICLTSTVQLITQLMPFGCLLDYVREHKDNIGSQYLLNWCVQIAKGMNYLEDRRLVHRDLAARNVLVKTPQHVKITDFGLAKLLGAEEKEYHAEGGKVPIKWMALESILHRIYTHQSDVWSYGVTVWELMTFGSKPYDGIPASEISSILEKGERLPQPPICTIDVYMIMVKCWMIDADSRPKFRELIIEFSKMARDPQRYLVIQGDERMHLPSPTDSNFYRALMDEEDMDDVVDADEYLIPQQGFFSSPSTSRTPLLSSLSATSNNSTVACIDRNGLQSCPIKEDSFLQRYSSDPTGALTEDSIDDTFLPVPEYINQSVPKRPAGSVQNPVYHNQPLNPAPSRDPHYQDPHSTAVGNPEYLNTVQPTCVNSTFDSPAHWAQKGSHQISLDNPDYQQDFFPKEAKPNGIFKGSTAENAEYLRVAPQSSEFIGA

On to `C=CCNC(=O)[C@@H]1[C@H]2C(=O)O[C@H](c3ccccc3)[C@H](c3ccccc3)N2[C@H](c2ccc(OCCO)cc2)[C@@]12C(=O)Nc1ccc(C#Cc3ccc(OC)cc3)cc12`, for which the composite z-score in [1] turned out to be 1.28; in experiment [2], 0.707; in [3], 0.792; in experiment [5], 0.939; in [6], 1.29; in experiment [7] it was 0.641. Moreover, the composite z-score in [8] is 1.25; in [9] it was 1.07; in experiment [10], 0.746. Besides, the z-score in [4] was -0.476 (inactive).
As to `CC(=O)N1Cc2ccccc2C[C@@]2(COC(c3ccc(OCCCO)cc3)=N2)C1=O`, the composite z-score in experiment [1] was 1.32; in [2], 1.18; in experiment [3], 1.31; in experiment [5], 0.649; in experiment [6] it was 1.32; in [7], 0.455. The composite z-score in experiment [8] is 1.13; in experiment [9] it was 0.438; in experiment [10], 1.09. For the same compound, the z-score in [4] is -1.66 (inactive).
Take `COc1ccc(C(O)C2C=CC3C(=O)N(c4ccccc4)C(=O)C3N2Nc2ccccc2F)cc1OCc1ccccc1` (stereo not given): the composite z-score came to 1.21 in [1]; 1.21 in experiment [2]; 1.08 in experiment [3]; 0.771 in experiment [5]; 0.693 in [6]; 0.0115 in experiment [7]. The composite z-score in experiment [8] is 0.711; in experiment [9], -0.633; in [10], 1.35. In experiment [4], the z-score was 0.249 (inactive).
`O=C1O[C@H](c2ccccc2)[C@H](c2ccccc2)N2[C@H]1[C@@H](C(=O)NC[C@H](O)c1ccccc1)[C@]1(C(=O)Nc3ccccc31)[C@H]2c1ccc(OCCO)cc1`: the composite z-score in experiment [1] is 0.884; in experiment [2] it was 0.569; in experiment [3], 0.672; in experiment [5] it was 0.745; in experiment [6] it was 1.23; in experiment [7], -0.0151. Besides, the composite z-score in experiment [8] is 0.464; in [9], 0.289; in [10], 0.286. Besides, the z-score in experiment [4] is 0.985 (inactive).
As for `C=CC[C@@]1(C(N)=O)N=C(c2ccc(OCCCO)cc2)O[C@@H]1c1ccccc1CN=[N+]=[N-]`, the composite z-score is 1.02 in experiment [1]; 0.917 in experiment [2]; 1.19 in experiment [3]; 0.903 in [5]; 0.336 in experiment [6]; -0.44 in [7]. Also, the composite z-score in experiment [8] is 0.267; in experiment [9] it was -0.196; in [10], 1.14. The z-score in experiment [4] was -1.63 (inactive).
As to `COC(=O)[C@@]1(Cc2ccc(OC)cc2)[C@H]2c3cc(C(=O)N(C)C)n(CCN4CNCC4=O)c3C[C@H]2CN1C(=O)c1ccccc1`, the composite z-score in experiment [1] is 0.44; in experiment [2], -0.218; in experiment [3] it was 0.7; in experiment [5], -0.33; in [6], -0.638; in [7], 0.259. The figures for the composite z-score in experiment [8], in experiment [9] and in experiment [10] were -0.153, -0.812 and 0.712, respectively. In addition, in [4], the z-score is 2.02 (inactive).
Turning to `CN1C(=O)C2C=CC(C(O)c3cc(C(F)(F)F)cc(C(F)(F)F)c3)N(N3CCCCC3)C2C1=O` (stereo not given), the composite z-score in experiment [1] was 0.567; in [2], 0.853; in experiment [3], 1.01; in [5] it was 0.246; in experiment [6], -0.0883; in experiment [7], -0.448. Moreover, the composite z-score in experiment [8] was 0.0198; in [9] it was -0.722; in experiment [10], 0.291. Further, the z-score in [4] was 0.139 (inactive).
`CN(C)CCCNC(=O)[C@@]1(c2ccc([N+](=O)[O-])cc2)CC(=O)N(C2CCCCC2)[C@@H]1c1ccc(CO)cc1`: the composite z-score in experiment [1] was 0.762; in [2] it was 0.0157; in experiment [3] it was 0.759; in [5] it was -0.105; in experiment [6], -0.148; in experiment [7], -0.364. Further, the values for the composite z-score in experiment [8], in experiment [9] and in experiment [10] were 0.156, -0.236 and 1.27, respectively. Further, the z-score in [4] was 0.315 (inactive).
For `COc1ccc(C#Cc2ccc3c(c2)[C@]2(C(=O)N3)[C@H](c3ccccc3OCCO)N3[C@H](c4ccccc4)[C@H](c4ccccc4)OC(=O)[C@H]3[C@@H]2C(=O)O)cc1`, the composite z-score came to 1.26 in [1]; 0.734 in [2]; 0.142 in experiment [3]; 1.4 in experiment [5]; 1.21 in [6]; 0.319 in [7]. Also, the figures for the composite z-score in experiment [8], in [9] and in experiment [10] were 0.98, 0.126 and 0.54, respectively. In addition, the z-score in experiment [4] was -2.14 (inactive).
Regarding `COC(=O)[C@@]1(Cc2ccc(OC)cc2)[C@H]2c3cc(C(=O)N(C)C)n(Cc4cccc5ccccc45)c3C[C@H]2CN1C(=O)c1ccccc1`, the composite z-score in [1] was 0.971; in experiment [2], 1.8; in [3], 0.771; in experiment [5], 1.04; in [6], 0.329; in experiment [7], 0.671. Further, the composite z-score in experiment [8] is 0.553; in experiment [9], 0.208; in [10], 0.537. Further, the z-score in [4] was -3.61 (inactive).
Regarding `COCCCNC(=O)[C@@]1(Cc2ccccc2N=[N+]=[N-])N=C(c2ccc(OCCCO)cc2)O[C@H]1c1ccccc1N=[N+]=[N-]`, the composite z-score in experiment [1] worked out at 1.34; in experiment [2], 1.04; in experiment [3], 1.25; in experiment [5] it was 0.935; in [6], 0.82; in experiment [7], 0.372. The composite z-score in [8] was 0.937; in experiment [9], -0.138; in [10], 0.797. In addition, the z-score in [4] was 1.87 (inactive).
